The list is not random: actives were taken first. Their share in the collection is about 3.1%.
Statin myotox sup: suppressors of simvastatin-induced myotoxicity in C2C12 myotubes | ATP luminescence, 48 h; scaled: DMSO 0, geranylgeraniol control 100 | rescue of ATP level, % at 7.49 µM | 330,000 compounds, 0.78% hits | AID 602340;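 active means mean ATP rescue above about 67%, or every replicate alone reaching that limit, limit read from the data, passing the limit was not always enough; inconclusive means no clear call, values can overlap the other calls; inactive means mean under the limit and some replicate under it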;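 further: myotubes were challenged with 10 µM simvastatin during compound exposure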
MITF act: activators of MITF-driven TRPM1 promoter activity in SK-MEL-5 cells; SK-MEL-5 TRPM1-promoter luciferase, 24 h; % of positive control, neutral wells = 0; activation, % at 12.5 µM; 300,000 compounds, 0.75% hits; AID 588334;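 active means mean activation of at least 80% with every replicate also reaching 80%; inconclusive means mean reaches 80% but some replicate falls short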;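 further: 0% = neutral control wells and 100% = parthenolide positive control wells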
Wnt bcat act: activates Wnt/beta-catenin signaling in a reporter cell assay. activator, plate reader. activation, % at 9.35 µM. 300,000 compounds, 1.2% hits; in the data active means activation above about 30%, passing the limit was not always enough; inconclusive means no clear call, values can overlap the other calls;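 further: 0% = neutral control wells and 100% = positive control wells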
Rtt109 HAT inh: C. albicans Rtt109 histone acetyltransferase inhibition; inhibition, % at 34.9 µM; 330,000 compounds, 0.16% hits; AID 540336; purified Rtt109/Vps75, ThioGlo CoA-SH fluorescence, 4 h; Q5AAJ8;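 active means inhibition of at least 50% in every replicate; inconclusive means best replicate reaches 50% inhibition but some replicates fall short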
Target sequence (Q5AAJ8 whole entry, looked up): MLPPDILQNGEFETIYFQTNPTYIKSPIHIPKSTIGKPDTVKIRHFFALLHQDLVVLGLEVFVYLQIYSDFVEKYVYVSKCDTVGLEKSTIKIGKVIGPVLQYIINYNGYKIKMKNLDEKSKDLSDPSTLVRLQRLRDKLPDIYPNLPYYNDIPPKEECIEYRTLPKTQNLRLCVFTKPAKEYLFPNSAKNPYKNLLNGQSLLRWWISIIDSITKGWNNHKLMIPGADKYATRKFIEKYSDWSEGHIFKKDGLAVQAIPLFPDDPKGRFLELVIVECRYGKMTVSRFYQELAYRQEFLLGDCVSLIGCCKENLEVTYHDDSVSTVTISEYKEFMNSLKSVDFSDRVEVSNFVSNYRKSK
esBAF inh: blocks esBAF chromatin remodeling in mouse ES cells. Bmi1-luciferase knock-in reporter, 24 h; 100% = twice the neutral-well signal. reporter increase, % at 12.5 µM. 350,000 compounds, 2% hits. AID 602393; in the data active means activation above about 40%; inconclusive means no clear call, values can overlap the other calls;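 further: 0% = median of the plate's neutral control wells and 100% = double that signal; a rise in the Bmi1 reporter signal indicates esBAF inhibition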
The depositor's hits bear a star; ? = inconclusive; . = not tested or not shown.

SMILES	Statin myotox sup	MITF act	Wnt bcat act	Rtt109 HAT inh	esBAF inh
CC(=O)c1cc(F)c(N2CCCC2)cc1C	101*	8	-3	0	14
O=C(COc1ccc(Cl)cc1)Nc1cnn(Cc2c(Cl)cccc2Cl)c1	-63	2	.	-4	-1
COc1ccc(NC(=O)N(C)C[C@@H]2Oc3ccc(NC(=O)CCC(F)(F)F)cc3C(=O)N([C@@H](C)CO)C[C@@H]2C)cc1	33	.	.	.	-5
COc1cc(OC)c(NC2c3ccccc3C(=O)N2c2cc(C)ccn2)cc1Cl (configuration not stated)	41	.	39*	9	7
Cc1ccc(NC(=O)C2(c3ccccc3)CC2(Cl)Cl)cc1C (configuration not stated)	143*	35	.	4	38
COc1cc(OC)cc(C(=O)N2c3ccc(F)cc3CCC2C)c1 (configuration not stated)	90*	2	-3	2	-3
CC1CC1C(=O)OCC(=O)N(C)CC(=O)Nc1ccc(F)cc1 (configuration not stated)	-11	-9	2	-5	-6
Cc1nc2ccccn2c1-c1csc(NCc2ccco2)n1	94*	-4	-2	2	9
C[C@@H]1CN([C@H](C)CO)C(=O)c2cc(NC(=O)Nc3ccccc3)ccc2O[C@@H](C)CCCCO[C@H]1CN(C)C(=O)c1ccccc1	.	.	.	.	-2
COc1ccc(S(=O)(=O)Nc2ccc3c(c2)CC(=O)N([C@H](C)CO)C[C@@H](C)[C@@H](CN(C)Cc2ccc(C(F)(F)F)cc2)O3)cc1	?	.	.	.	-2
O=C(O)c1cc(N/N=C/C=C/c2ccccc2[N+](=O)[O-])ccc1Cl	-5	56	60*	24	35
Cc1cc(C)n(-c2cccc(Cl)c2)c(=O)c1C#N	118*	4	-1	3	1
COCC(=O)Nc1ccc2c(c1)C(=O)N(C)C[C@@H](OC)[C@H](C)CN(C(=O)CN1CCOCC1)[C@H](C)CO2	-2	.	.	.	-1
CCOc1ccc(-c2nnc(-c3ccccc3)n2-c2ccccc2)cc1	-12	.	59*	-23	24
COc1cc(NC(=O)c2ccccc2)cc(OC)c1	-1	23	20	-25	65*
c1ccc2c(c1)CCN(Cc1nnnn1Cc1ccc3c(c1)OCO3)C2	125*	4	.	0	-1
CC(=O)NC(=S)Nc1ccc(NC(=O)c2cccs2)cc1	.	52	.	-1	.
CC(NC(=O)c1ccc2nc(Cc3cccc(Cl)c3)oc2c1)c1ccncn1 (configuration not stated)	.	.	-1	.	.
Cc1noc(C)c1NC(=O)Nc1cccc2c1O[C@@H](CN(C)CC1CCCCC1)[C@@H](C)CN([C@H](C)CO)C2=O	-7	.	.	.	-1
COc1ccccc1S(=O)(=O)Nc1ccc2c(c1)C(=O)N(C)C[C@@H](OC)[C@H](C)CN[C@@H](C)CO2	3	.	.	.	-5
CC1(C)CC(NC(=S)Nc2ccc(S(N)(=O)=O)cc2)CC(C)(C)N1	4	5	9	20	1
O=C(c1cc(-c2cccc(O)c2)on1)N1CCCCC1	4	53	40*	8	-17
COc1ccccc1NC(=O)N(C)C[C@H]1OCc2ccccc2-c2c(n(C)c3ccccc23)C(=O)N([C@H](C)CO)C[C@H]1C	24	.	.	.	2
CN1CCN(C(=O)C[C@H]2CC[C@H]3[C@@H](COC[C@H](O)CN3Cc3cccc(Cl)c3)O2)CC1	-3	.	.	.	0
CCNC(=S)NNC(=O)c1cccn(Cc2ccc(Cl)cc2Cl)c1=O	82*	1	-4	6	-6
SMILES	Statin myotox sup	MITF act	Wnt bcat act	Rtt109 HAT inh	esBAF inh
CCCC(=O)Nc1ccc2c(c1)C(=O)N(C)[C@@H]1CC[C@@H](CC(=O)NCC(F)(F)F)O[C@H]1CO2	2	.	.	.	-1
CS(=O)(=O)c1ccc2nc(NC(=O)CCNC(=O)c3ccccc3Cl)sc2c1	4	6	5	-3	-1
CCC(=O)N1[C@H](CO)[C@H]2c3ccccc3N(S(=O)(=O)c3ccccc3)C[C@H]21	12	.	.	.	1
CCN(CC)c1ccc(N=Cc2cc(Br)ccc2O)cc1	.	-18	0	59*	.
O=C(Cc1ccc(Cl)cc1)Nc1ccc(NC(=O)c2cccs2)cc1	.	15	-4	.	.
Cc1ccc(S(=O)(=O)Nc2ccc3c(c2)C(=O)N([C@@H](C)CO)C[C@H](C)[C@H](CN(C)C)OCCCC[C@H](C)O3)cc1	20	.	.	.	1
Cc1nn(-c2ccccc2)c(C)c1C(=O)OCC(=O)Nc1ccccc1	17	86*	21	3	56*
C[C@@H]1CN([C@H](C)CO)C(=O)c2cc(C#Cc3cccnc3)cnc2O[C@H]1CN(C)C	10	.	.	.	0
O=C(c1cccs1)n1nc(-c2ccc(Cl)cc2)nc1NCc1ccco1	.	.	52*	0	.
CCOc1ccc2c(c1)nc(SCC(=O)c1ccc(Br)s1)n2C	70*	-20	-4	2	-11
COc1ccc(S(=O)(=O)Nc2ccc3c(c2)CC(=O)N([C@@H](C)CO)C[C@@H](C)[C@@H](CN(C)Cc2ccc(C(F)(F)F)cc2)O3)cc1	23	.	.	.	-4
Cc1ccc(-c2cc(C(=O)N3CCCc4ccccc43)no2)cc1	0	?	11	1	72*
